According to PMC5540273 (PLoS ONE, 2017):

Tests used:
Conditions in all cases: concentration: 1 μM, replicates: in singlicate; n = 1
[1] = system: MKNK1
[2] = system: MKNK2
[3] = system: T1, MLCK
T1 construct: gene MYLK3

[4] = system: T2, MLK1
T2 construct: gene MAP3K9

[5] = system: MLK2
[6] = system: MLK3
[7] = system: MRCKA
[8] = system: T3, MRCKB
T3 construct: gene CDC42BPB

[9] = system: MST1R
[10] = system: T4, MST1
T4 construct: gene STK4

[11] = system: T5, MST2
T5 construct: gene STK3

[12] = system: T6, MST3
T6 construct: gene STK24

[13] = system: MST4
[14] = system: MTOR
[15] = system: MUSK
[16] = system: MYLK2
[17] = system: MYLK4
[18] = system: MYLK
[19] = system: MYO3A
[20] = system: MYO3B
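Also: KINOMEscan kinase panel screen.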

Structure (SMILES)	%Inh [1] [%]	%Inh [2] [%]	%Inh [3] [%]	%Inh [4] [%]	%Inh [5] [%]	%Inh [6] [%]	%Inh [7] [%]	%Inh [8] [%]	%Inh [9] [%]	%Inh [10] [%]	%Inh [11] [%]	%Inh [12] [%]	%Inh [13] [%]	%Inh [14] [%]	%Inh [15] [%]	%Inh [16] [%]	%Inh [17] [%]	%Inh [18] [%]	%Inh [19] [%]	%Inh [20] [%]
Cc1csc(-c2nc(Nc3ccncc3)c3ccccc3n2)n1 [GW869640]	0	38	2	8	60	0	0	44	11	18	0	11	40	74	11	5	0	26	2	36
COc1ccccc1-c1ccc2c(NC(=O)C3CC3)n[nH]c2n1 [SB-711239]	0	0	14	8	8	8	0	0	16	0	0	0	0	30	0	23	0	12	0	0
CC(=O)Nc1nc2cnc(Nc3cc(NC(=O)c4cccc(CCC#N)c4)ccc3C)nc2s1	3	0	0	2	15	13	0	0	21	5	27	3	0	0	0	0	6	27	13	0
COC(=O)c1c(-c2ccccc2)c2cc(OC)ccc2c(=O)n1Cc1ccccc1	5	0	3	0	9	0	0	0	38	15	26	20	0	0	11	0	8	0	9	0
O=C(Nc1ccc2c(c1)OCO2)NC1CCN(c2ccnc(Nc3ccc(F)cc3)n2)C1 (stereo not drawn) [GSK1379724]	0	3	0	0	0	2	2	16	35	0	0	0	0	5	2	1	0	0	24	0
Cc1cccc(-c2nc(Nc3cccc(C(N)=O)c3)c3ccccc3n2)n1 [GW876019]	0	0	0	4	0	0	38	32	0	31	20	0	0	35	0	0	0	28	11	20
Cc1ccc(-c2cc(-c3c[nH]nc3-c3ccccn3)ccn2)cc1 [GW684088]	0	1	0	0	0	15	2	0	13	0	3	25	0	22	0	39	13	18	46	5
Cc1nnc(-c2ccc3occ(-c4ccc(S(C)=O)cc4)c3c2)[nH]1 (stereo not drawn)	9	49	8	6	3	4	1	0	0	0	0	11	0	10	16	4	7	11	0	2
Nc1ncnc2[nH]c(-c3ccccc3)nc12 [AH5015]	0	39	0	11	5	4	0	0	3	100	0	0	1	9	18	0	30	7	8	0
COc1ccccc1CNC(=O)c1cc(C(=O)c2ccccc2C)c[nH]1 [GSK364507]	5	2	9	0	0	0	40	0	36	0	0	0	0	13	7	6	3	19	6	2
COc1ccc(CNC(=O)NC2CCN(c3ccnc(Nc4cc(OC)c(OC)c(OC)c4)n3)C2)cc1 (stereo not drawn) [GSK1379748]	8	30	0	0	21	23	34	0	29	0	1	0	0	14	2	4	2	10	36	0
Cc1cccc(-c2nc(C)cc(Nc3ccncc3)n2)n1 [GSK257997]	0	0	0	0	0	39	34	81	35	8	0	0	0	13	0	16	9	5	6	0
CCn1c(-c2ccccn2)nc2cnccc21 [SB-736398]	26	24	0	12	0	7	14	0	47	29	0	0	0	0	5	3	2	0	18	0
COc1cc2ncn(-c3cc(OCC4CCCO4)c(C(N)=O)s3)c2cc1OC (stereo not drawn) [GSK204607]	0	4	0	0	0	10	8	0	16	0	1	6	0	11	1	0	81	19	15	0
CCCc1ccc(S(=O)(=O)NC2CCN(c3ccnc(Nc4ccc(F)cc4)n3)C2)cc1 (stereo not drawn) [GSK1379715]	0	8	0	0	0	0	12	0	7	0	0	0	0	0	8	0	0	0	11	0
O=C(Nc1ccccc1)Nc1cccc(Oc2ccc3nccn3n2)c1	10	0	7	0	9	0	1	4	0	0	0	3	0	21	0	0	0	0	0	0
Cc1ccc(C(=O)Nc2ccc(Nc3ccnc4cc(-c5ccccn5)ccc34)cc2O)cc1.Cl [GW440146]	0	0	0	0	0	0	18	0	52	10	0	0	0	17	14	6	0	5	11	0
Cc1cccc(-c2nc(Nc3ccncc3)c3ccccc3n2)n1 [GW855857]	0	0	0	11	7	6	47	63	0	0	0	3	0	50	17	7	7	12	0	17
Cl.O=C(Nc1cccc(-c2nn3ncccc3c2-c2ccnc(Nc3cccnc3)n2)c1)c1c(F)cccc1F [GSK312879]	0	30	0	0	31	1	1	8	26	17	19	0	0	15	23	13	1	2	0	0
COc1cccc(NC(=O)NC2CCN(c3ccnc(Nc4ccc(F)cc4)n3)C2)c1 (stereo not drawn) [GSK1379721]	23	0	0	0	0	0	6	0	28	0	17	0	0	19	0	1	6	0	25	6
Cc1cc(NCC(c2ccccc2)c2ccccc2)nc(NCc2ccc(C(F)(F)F)cc2)n1 [GW497681]	0	0	3	0	0	0	3	0	10	0	0	3	0	1	0	0	0	15	34	0
